Source: PubChem (National Center for Advancing Translational Sciences (NCATS))
This is one part of a sample in which hits are shown more often than they occur.
Giardia FBPA inh: Giardia lamblia aldolase inhibition; A8B2U2; purified Giardia FBPA; Potency, µM (series often up to 59.6 µM), for the others: top-dose activity, negative = inhibition, actives largely listed as inhibitors; 290,000 tested, 0.71% active; AID 2451; also: potency is read from the fitted curve at half-maximal effect; % is scaled to controls: 0 for no effect and ±100 for the full control effect; nearly all actives have a fitted effect of over 55% in size
Target sequence (A8B2U2 whole entry, looked up): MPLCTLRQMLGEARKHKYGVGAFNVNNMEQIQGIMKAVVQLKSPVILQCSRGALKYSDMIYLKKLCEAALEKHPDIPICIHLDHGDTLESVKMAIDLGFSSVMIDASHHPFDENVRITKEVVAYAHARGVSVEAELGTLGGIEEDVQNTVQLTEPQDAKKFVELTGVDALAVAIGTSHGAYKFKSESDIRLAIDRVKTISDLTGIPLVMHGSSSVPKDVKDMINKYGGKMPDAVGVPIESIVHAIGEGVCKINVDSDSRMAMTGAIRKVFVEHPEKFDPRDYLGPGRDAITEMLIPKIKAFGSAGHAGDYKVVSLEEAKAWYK
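40 nM FBPA preincubated 10 min at RT with compound (up to 57.5 uM final), then substrate plus GAPDH/TPI/NAD/arsenate coupling and diaphorase/resazurin added. Fluorescence read after 20 min at RT, 525/598 nm.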
LmPK inh: LmPK (Leishmania mexicana) enzyme inhibition. Q27686. purified LmPK, Kinase-Glo ATP luminescence, 1 h. Potency, µM (doses to about 57.5 µM), for the others: at the top dose activity change, negative = inhibition, hits mostly inhibitors. 290,000 tested, 0.37% active. AID 1721; also: potency is read from the fitted curve at half-maximal effect; % is scaled to controls: 0 for no effect and ±100 for the full control effect
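Screened at intermediate enzyme activity to detect both inhibitors and activators: LmPK at 0.1 nM, with a 0.5 nM enzyme column as activation reference. PEP 0.5 mM, ADP 0.1 mM; ATP detected by luminescence after 1 h.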
RE007 growth inh: less growth of the S. pombe RE007 Vpr strain | 360,000 tested, 0.21% active | Potency, µM (titrated, usually from 92.2 µM), inactives show top-dose activity change, negative = less growth, hits mostly inhibitors | S. pombe RE007 Vpr strain, BacTiter-Glo ATP luminescence, 24 h; active = well fitted falling curve with a large enough effect; inconclusive = small, poorly fitted or top-dose-only effect; inactive = no such curve, though single readings can be large or run the other way; also: potency is read from the fitted curve at half-maximal effect; % is scaled to controls: 0 for no effect and ±100 for the full control effect; nearly all actives have a fitted effect of over 50% in size
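Fission yeast RE007 carrying one integrated HIV-1 vpr copy, seeded at OD 0.01 in PMG+AL medium with 23 nL pinned compound. Grown 24 h at 30 degrees; viability read by BacTiter-Glo luminescence after 5 min.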
Cycloheximide cs: affects cycloheximide protein synthesis inhibition readout, counter-screen | cell reporter, cycloheximide protein synthesis inhibition counterscreen | max response, % | AID 2314 | 300,000 tested, 12% active; in the data active = max response mostly above about 13%, no sharp cut-off; inactive = mostly below about 14%; also: read at 38.3 µM for the half of the compounds with a filed dose; 0% is about no effect
Tb PYK inh: inhibitors of Trypanosoma brucei pyruvate kinase. 410,000 tested, 0.12% active. TbPYK enzyme, Kinase-Glo Plus ATP luminescence, 45 min. Q57TT1. Potency, µM (highest dose often 76.8 µM), for the others: at the highest dose activity, negative = inhibition, usual class: inhibitors. AID 624173; also: potency is read from the fitted curve at half-maximal effect; % is scaled to controls: 0 for no effect and ±100 for the full control effect; nearly all actives have a fitted effect of over 50% in size
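Glycolytic pyruvate kinase of T. brucei was incubated with substrate, test compound and 130 uM ADP for 45 minutes at room temperature. Luminescent Kinase-Glo Plus signal was measured after 10 minutes.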
Shiga inhibitor: blocks Shiga toxin action in Vero cells | Vero cells, Shiga toxin protein synthesis inhibition reporter | inhibition, % at 38.7 µM | 290,000 tested, 9.2% active | AID 2315; in the data active = inhibition mostly above about 28%, no sharp cut-off; inactive = mostly below about 43%; also: 0% is about no effect
An asterisk follows results filed as active; [ ] = remark or other dose. Unless noted, calls follow the shape of the dose curve; as a rule, active = well fitted curve in the direction sought with a large enough effect; inconclusive = small, poorly fitted or top-dose-only effect, or another doubt; inactive = no such curve, though single readings can be large; an effect the other way counts as inactive or inconclusive.

For CCOC(=O)N1CCN(C(=O)c2ccccc2NC(=O)c2ccc(F)cc2)CC1 the results were Giardia FBPA inh 6.1%, LmPK inh 0.4%, RE007 growth inh 2.6%, Cycloheximide cs -0.7, Tb PYK inh -16.8% and Shiga inhibitor 5.4.
For COc1ccc(NC(=O)NCc2cccn2Cc2ccc(F)cc2)cc1OC the results were Tb PYK inh -4.1%.
`Cc1cc2c(c(=O)o1)C1O[C@](c3ccsc3)(Cc3ccccc31)O2` gave Giardia FBPA inh 8.2%[12.9 µM], LmPK inh 4.0%[11.5 µM], Cycloheximide cs -2.5 and Shiga inhibitor inactive.
`CC(C)(C)c1ccc(NC(=O)c2ccccc2)c([N+](=O)[O-])c1` gave Giardia FBPA inh 0.0%, LmPK inh -2.7%, RE007 growth inh -11.1%, Cycloheximide cs 35.4*, Tb PYK inh 0.4% and Shiga inhibitor 121.6*.
Screening CC(C)c1ccc(NC(=O)c2cnc3sc(N4CCOCC4)nn3c2=O)cc1 returned Tb PYK inh 1.7%.
O=C(Nc1ccccc1Cl)c1cc2c(-c3ccccc3)nn(-c3ccccc3)c2s1 was read as Tb PYK inh -2.6%.
For O=C(ONC1=NCCCCC1)c1ccc(Cl)cc1 the results were Giardia FBPA inh -2.5%, LmPK inh 3.2%, RE007 growth inh inconclusive, Cycloheximide cs 17.0*, Tb PYK inh -4.8% and Shiga inhibitor 37.1.
Screening CC1CCCN(C(=S)Nc2ccc(Nc3ccccc3)cc2)C1 (stereo not drawn) returned Giardia FBPA inh inconclusive, LmPK inh 4.9%, RE007 growth inh 4.8%, Cycloheximide cs 23.2*, Tb PYK inh -9.3% and Shiga inhibitor 98.7*.
Screening Cc1cccc(OCC(=O)Nc2ncn[nH]2)c1C returned Giardia FBPA inh -9.4%, LmPK inh -7.0%, RE007 growth inh 17.3%, Cycloheximide cs 11.3*, Tb PYK inh -6.3% and Shiga inhibitor 15.9.
`Nc1cccc2c1C(=O)N(C(=O)/C=C/c1cccc(Br)c1)C2=O` gave Giardia FBPA inh 6.5%, LmPK inh 6.9%, RE007 growth inh inconclusive, Cycloheximide cs 40.1*, Tb PYK inh -1.1% and Shiga inhibitor 42.5*.
Screening C=CCNc1nc2c3ccccc3n(C(C)=O)c2s1 returned Giardia FBPA inh inconclusive, LmPK inh -9.0%, RE007 growth inh -6.1%, Cycloheximide cs 23.7, Tb PYK inh -27.2% and Shiga inhibitor 128.9*.
Screening O=C(Cc1ccc(NC(=O)N2CCCCc3ccccc32)cc1)NCc1cccc(Br)c1 returned Tb PYK inh 0.4%.
Screening O=C(Oc1ccccc1)c1cccc2cccnc12 returned Giardia FBPA inh 9.0%, LmPK inh -1.0%, RE007 growth inh 35.5µM*, Cycloheximide cs -2.6, Tb PYK inh -0.4% and Shiga inhibitor -0.1.
`Cc1cccc(/C=N\NC(=O)c2csnn2)c1` gave Giardia FBPA inh 0.0%, LmPK inh -26.6%, RE007 growth inh -2.4%, Cycloheximide cs 74.1*, Tb PYK inh -8.7% and Shiga inhibitor 88.5*.
CC1Oc2ccccc2N(CC(=O)NCc2cccs2)C1=O (stereo not drawn) was read as Giardia FBPA inh -2.6%, LmPK inh -11.4%, RE007 growth inh -0.8%, Cycloheximide cs 18.8*, Tb PYK inh 3.2% and Shiga inhibitor 31.4*.
For COCCCNC(=O)c1cc2n(n1)CCCN(Cc1ccc(C)cc1)C2=O the results were Tb PYK inh 3.1%.
For COc1cc(C(=O)Oc2ccc3ccc(O)cc3c2)cc(OC)c1OC the results were Giardia FBPA inh -8.5%, LmPK inh -2.1%, RE007 growth inh 1.9%, Cycloheximide cs 21.4*, Tb PYK inh -6.7% and Shiga inhibitor 30.2.
CC(=O)N(C)c1ccc(NC(=S)NCC(C)C)cc1 was read as Giardia FBPA inh -5.1%, LmPK inh 3.1%, RE007 growth inh 9.3%, Cycloheximide cs 15.2*, Tb PYK inh 1.7% and Shiga inhibitor 35.3.
`Cc1ccc(N2CCN(/N=C/c3ccccc3)CC2)cc1` gave Giardia FBPA inh 3.6%, LmPK inh 3.4%, RE007 growth inh -9.0%, Cycloheximide cs -2.0, Tb PYK inh 2.4% and Shiga inhibitor 3.7.
